# Test results reported in PubChem BioAssay AID1508649 (National Center for Advancing Translational Sciences (NCATS), 2021).
# Among all 43,000 compounds or so, about 830 (1.9%) were called active. About 30% were inconclusive and are not listed. Shown is part of a subset that was picked to be rich in actives. Unmarked numbers belong to inactive results. The calls were made as follows: active = clear falling dose curves in both reporters; inconclusive = both reporters move, but less clearly or upward; inactive = either reporter flat; the % is the NLuc reporter signal.
# Assay: Cell-based coincidence reporter assay to measure PMP22 gene transcription in S16 Pmp22-F2sN cells - Primary screen
# Settings: S16 Pmp22-F2sN Schwann cells (luciferase reporters placed in the Pmp22 gene), FLuc/NLuc coincidence luminescence, 24 h; series mostly up to 57.5 µM; activity change, negative = inhibition: at the top concentration
# Text: Assay Provider: Jim Inglese Ph.D. National Center for Advancing Translational Science, National Institutes of Health, Rockville, MD CMT is a heterogeneous group of neurological disorders that affect approximately 1 in 2,500 people. In particular, the most common form of CMT, CMT1A is genetically linked to the duplication of the PMP22 gene which leads to Schwann cell overexpression, thus manifesting itself as a typical case of dose-sensitive diseases. To identify small molecule compounds that can mediate the expression of PMP22 we developed a phenotypic assay screening strategy by utilizing genome editing techniques to construct Schwann cell lines containing novel reporter technology to monitor the transcriptional or translational regulation of PMP22. For high sensitivity we use a bioluminescent reporter system embedded in the 3' UTR of the PMP22 gene (S16(c9) Pmp22-F2sN) to identify compounds that inhibit gene expression. […] We can further discriminate the effect of all transcriptionally active molecules on PMP22 translation or stability with an assay that incorporates a short NLuc peptide (HiBiT) at the C-terminus of expressed PMP22 (S16(f8) PMP22-HiBiT) allowing alpha complementation and luminescence detection of membrane-associated PMP22 protein. These assays were screened against the NCATS Sytravon Library Collection. Miniaturization of these assays to 1536-well plate format for quantitative high throughput screening (qHTS) yielded rich data sets immediately from the qHTS assay (S16(c9) Pmp22-F2sN), when compared with data from a cell viability assay (Cell TiterGlo) to identify compounds that decreased the output signals through cellular toxicity to streamline the selection process of actives for subsequent characterization using the HiBiT assay (S16(f8) PMP22-HiBiT).
# Cell-based coincidence reporter assay to measure PMP22 gene transcription in S16 Pmp22-F2sN cells PROTOCOL TABLE (format as described by Inglese J, Shamu CE and Guy RK. 2007) SEQUENCE No. (e.g., 1, 2, 3, etc.); […] (e.g., Cells, Incubation, Reagent, etc.); VALUE and DESCRIPTION. 1. Cells. Add 500-1,000 cells in 4 uL in growth media (DMEM High Glucose, No Phenol Red media + 10% heat-inactivated FBS + 1% Pen/Strep supplemented media) per well into Greiner 1536-well white/solid bottom high base, TC-treated plates. 2. Compounds. Library compounds and controls added at 23nL per well, transferred by Pin Tool. 3. Incubation. Incubate plates at 37C, 5% CO2, 95% RH for 24 h. 4. Reagent. Add 3.5uL Nano-Glo Dual-Luciferase Reporter Assay System reagent 1: Lysis and FLuc reagent per well of Greiner 1536-well plates. 5. Incubation. Incubate plates at room temperature for 10 min., protect from light. 6. Detector. FLuc luminescence measured using CCD-based camera (Viewlux). 7. Reagent. Add 3.5uL Nano-Glo Dual-Luciferase Reporter Assay System reagent 2: Stop&Glo reagent per well of Greiner 1536-well plates. 8. Incubation. Incubate plates at room temperature for 10 min., protect from light. 9. Detector. NLuc luminescence measured using CCD-based camera (Viewlux). NOTES (numbers refer to Sequence numbers above; values are from representative experiments) 6. Luminescence Read #1 (FLuc): Clear filter; Exposure = 10 sec, Gain = High, Speed = Slow, Binning = 2X 9. Luminescence Read #2 (NLuc): Clear filter; Exposure = 1 sec, Gain = High, Speed = Slow, Binning = 2X REFERENCES: 1. Inglese J, Shamu CE and Guy RK, Reporting data from high throughput screening of small molecule libraries, Nature Chemical Biology, 2007, 3(8): 438-441. doi.org/10.1038/nchembio0807-438 2. Yasgar A, Shinn P, Jadhav A, Auld DS, Michael S, Zheng W, Austin CP, Inglese J and Simeonov A, Compound Management for Quantitative High-Throughput Screening. J. Assoc. Lab. Auto., 2008, 13: 79-89. doi: 10.1016/j.jala.2007.12.004
# % is scaled to controls: 0 for no effect and ±100 for the full control effect; potency is read from the fitted curve at half-maximal effect.
SMILES,"activity change, negative = inhibition [%]",Potency
COc1ccc(NC(=O)c2oc3ccc(S(=O)(=O)N4CCOCC4)cc3c2C)cc1,14.2,–
CCC(C(=O)Nc1cccc(-c2nc3cccnc3s2)c1C)c1ccccc1 (stereo not drawn),-37.5,–
Cc1ccccc1C(=O)Nc1sc2c(c1C(=O)N1CCC(C)CC1)CCCC2,-10.7,–
Cc1cccc(NC(=O)Cn2cc(S(=O)(=O)Cc3ccccc3Cl)c3ccccc32)c1,-23.6,–
Cc1ccc(C)c(N2CCN(C(=O)Cn3nc(C)c4sc5ccccc5c4c3=O)CC2)c1,11.4,–
CC(=O)N1CCCc2cc(S(=O)(=O)N3CCCC(C(=O)N4CCN(c5cccc(Cl)c5)CC4)C3)ccc21 (stereo not drawn),–,10 µM (active)
O=C(Cn1ncc2c3ccccc3n(Cc3ccccc3)c2c1=O)NCc1ccccn1,-17.6,–
COc1ccc(NS(=O)(=O)c2cc3c(cc2C)N(C(C)=O)CCO3)cc1,-6.59,–
O=C(CCc1nc(CN2CCN(S(=O)(=O)c3ccc(Cl)cc3)CC2)no1)N1CCCCC1,-9.23,–
Cc1ccc(C)c(S(=O)(=O)n2nc(C)c(S(=O)(=O)N3CCC(C)CC3)c2C)c1,-0.0168,–
COc1ccc(OC)c(-n2nnc(-c3nc(-c4cc(OC)c(OC)c(OC)c4)no3)c2C)c1,-0.737,–
Cc1cc(C)cc(-n2c(SCC(=O)NCC3CCCO3)nc3c([nH]c4ccccc43)c2=O)c1 (stereo not drawn),-19.2,–
CCOC(=O)c1ccc(NC(=O)CSc2nc3c([nH]c4ccccc43)c(=O)n2C)cc1,–,14.1 µM (active)
COc1ccc(N2CC(C(=O)NCCS(=O)(=O)N3CCN(c4ccccc4)CC3)CC2=O)cc1 (stereo not drawn),5.34,–
Cc1ccc(Nc2c(-c3ccc(C)s3)nc3ccccn23)cc1,-18.5,–
Cc1ccc2nc(COc3ccc(NC(=O)COc4ccccc4F)cc3)cc(=O)n2c1,-12.1,–
COc1cc(C(=O)NCCc2csc3nc(-c4ccccc4C)nn23)cc(OC)c1OC,44.6,–
CCC(=O)N1CCc2cc(S(=O)(=O)NC(CC(C)C)C(=O)NCCc3cccc(C)c3)ccc21 (stereo not drawn),7.22,–
CCOC(=O)c1ccc(NC2=CC(c3ccc(OCC)cc3)N(c3ccc(C(=O)OCC)cc3)C2=O)cc1 (stereo not drawn),-0.625,–
COc1ccc(NC(=O)C2CCN(c3ccc(Sc4ccc(C)cc4)nn3)CC2)c(OC)c1,-27.1,–
COc1ccc(-n2nc(C(=O)NCCc3ccc(Cl)cc3)c3c4ccccc4n(C)c3c2=O)cc1Cl,-8.53,–
Cc1ccc(C2C=C(c3ccc(Cl)cc3)Nc3nc(NC(=O)CCC(=O)O)nn32)cc1 (stereo not drawn),-1.58,–
COC(=O)c1cc2occc2n1Cc1nc(-c2ccc(C)cc2)oc1C,-7.42,–
CCC(C)c1ccc2oc(-c3ccc(NC(=O)c4cc5ccccc5o4)cc3)nc2c1 (stereo not drawn),-12.1,–

SMILES,"activity change, negative = inhibition [%]",Potency
Cc1ccc(C)c(N2CCN(Cc3nnc(-c4ccccc4)o3)CC2)c1,-22.9,–
Cc1ccc(F)cc1NC(=O)CCSc1nc(-c2ccco2)cc(C(F)(F)F)n1,9.36,–
COc1ccc(OC)c(CNC(=O)Cn2nc(C)c3c(C)n(-c4ccccc4)nc3c2=O)c1,-3.25,–
Cc1cc(-c2ccccc2)n2nc(-c3ccccc3)cc2n1,24.1,–
O=C(CSc1nc(=O)n(Cc2cccnc2)c2c1CCC2)Nc1ccc(F)cc1F,-25.4,–
CCn1c(C(=O)Nc2cc(Cl)ccc2C)cc2sc(Cl)cc21,-32.4,–
Cc1ccc(Cn2c(C)c3cnn(CC(=O)NCc4ccccc4)c(=O)c3c2C)cc1,–,8.43 µM (active)
CCOc1ccc(N(CC)C(=O)c2noc3c2COc2ccc(C)cc2-3)cc1,-28.9,–
Cc1cc(C)cc(NC(=O)Cc2csc(C)n2)c1,-1.79,–
Cc1ccc(-n2nc(C)c(C(=O)O)c2-n2cccc2)cc1,-0.533,–
COC(=O)c1c(NC(=O)CCCOc2ccccc2)sc2c1CCC(C)C2 (stereo not drawn),7.02,–
COc1ccc(CCNc2nc(-c3ccc(F)cc3)cc(C(F)(F)F)n2)cc1OC,-5.08,–
CCCS(=O)(=O)c1ncc(Cl)c(C(=O)Nc2scc(-c3ccccc3)c2C(=O)OCC)n1,–,5.97 µM (active)
CCOC(=O)c1scc(-c2ccccc2)c1S(=O)(=O)Nc1ccccc1F,-0.485,–
CCOc1ccc(NC(=O)c2c(NC(=O)Cc3ccccc3)sc3c2CCC(C)C3)cc1 (stereo not drawn),–,18.9 µM (active)
CC(=O)Nc1cc(C(=O)NCc2ccc(F)cc2)ccc1Sc1ccc(F)cc1,-18.1,–
COc1ccccc1CNC(=O)Cn1nc(C)c2nn(-c3ccc(Cl)cc3)c(C)c2c1=O,-3.87,–
CCOC(=O)c1c(C)[nH]c(CCC(=O)NCCCN2CCN(c3cccc(Cl)c3)CC2)c1C,–,17.9 µM (active)
CC(C)(C)c1ccc(C(=O)NCC(c2ccco2)S(=O)(=O)c2ccc(F)cc2)cc1 (stereo not drawn),–,15.8 µM (active)
COc1ccccc1-c1cc2nc(C)c(CCC(=O)NC3CCCCC3)c(C)n2n1,-2.27,–
CCOC(=O)c1ccc(NC(=O)Cn2c(=O)n(-c3ccc(C)cc3)c(=O)c3c2cnn3C)cc1,3.69,–
COc1ccc(C2Sc3ccccc3NC3=C2C(=O)c2ccccc23)c(OC)c1OC (stereo not drawn),–,7.27 µM (active)
Cc1ccccc1NC(=O)CCOc1ccccc1,3.36,–
COc1ccccc1-c1cc2nc(C)c(CCC(=O)O)c(C)n2n1,27.9,–
